Assay results published in PubChem BioAssay (Tox21).
Several values for one entry are separate records, joined by “and”; a condition that tells them apart may be missing. Equal entries are not always repeated. More than one record can exist for a structure, and the calls need not agree. Activity calls are given as the source filed them. Entries that show only a call come without a potency. Unless noted, the call rests on the fitted dose curve; in most records, active means well fitted curve in the direction sought with a large enough effect in the repeat runs; inconclusive means weak or mixed curves; inactive means no such curve, though single readings can be large; an effect the other way counts as inactive or inconclusive.

Tests used:
[1] = qHTS assay to identify small molecule antagonists of the thyroid receptor (TR) signaling pathway - cell viability counter screen (AID 743064); further: nearly all actives have a fitted effect of over 50% in size; further: potency means the concentration at half of the fitted maximal effect
Procedure, shortened: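 CellTiter-Fluor readout, 30 min at 37 °C/5% CO2, following 23.5 h incubation of GH3.TRE-Luc cells with test compound and 1 nM T3 (final).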

[2] = qHTS assay to identify small molecule antagonists of the thyroid receptor (TR) signaling pathway (AID 743065); further: nearly all actives have a fitted effect of over 55% in size; further: potency means the concentration at half of the fitted maximal effect
Procedure, shortened: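 Antagonism measured as loss of luciferase signal in GH3 cells stably carrying a TRE-luciferase reporter, co-treated with compound and T3 (1 nM final) for 23.5 h at 37 C. Viability was read in the same well by CellTiter-Fluor.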

[3] = system: thyroid hormone receptor (rat, GH3 cells); assay: qHTS assay to identify small molecule agonists of the thyroid receptor (TR) signaling pathway (AID 743066; calls by dose curve)
[4] = qHTS assay to identify small molecule antagonists of the estrogen receptor alpha (ER-alpha) signaling pathway - cell viability counter screen (AID 743074; calls by dose curve;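 further: HEK293 cells carrying ER-alpha-UAS-bla reporter stimulated with 17beta-estradiol; nearly all actives have a fitted effect of over 45% in size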; further: potency means the concentration at half of the fitted maximal effect)
[5] = qHTS assay to identify small molecule antagonists of the estrogen receptor alpha (ER-alpha) signaling pathway using the BG1 cell line - cell viability counter screen (AID 743081);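 further: compound given together with 17beta-estradiol as the ER stimulus; nearly all actives have a fitted effect of over 45% in size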; further: potency means the concentration at half of the fitted maximal effect
Aromatase (Homo sapiens) = Aromatase (Homo sapiens) (UniProt P11511); assay: qHTS assay to identify aromatase inhibitors (AID 743083); further: nearly all actives have a fitted effect of over 55% in size; further: potency means the concentration at half of the fitted maximal effect
Chain of Aromatase (Homo sapiens) (P11511 whole entry, looked up): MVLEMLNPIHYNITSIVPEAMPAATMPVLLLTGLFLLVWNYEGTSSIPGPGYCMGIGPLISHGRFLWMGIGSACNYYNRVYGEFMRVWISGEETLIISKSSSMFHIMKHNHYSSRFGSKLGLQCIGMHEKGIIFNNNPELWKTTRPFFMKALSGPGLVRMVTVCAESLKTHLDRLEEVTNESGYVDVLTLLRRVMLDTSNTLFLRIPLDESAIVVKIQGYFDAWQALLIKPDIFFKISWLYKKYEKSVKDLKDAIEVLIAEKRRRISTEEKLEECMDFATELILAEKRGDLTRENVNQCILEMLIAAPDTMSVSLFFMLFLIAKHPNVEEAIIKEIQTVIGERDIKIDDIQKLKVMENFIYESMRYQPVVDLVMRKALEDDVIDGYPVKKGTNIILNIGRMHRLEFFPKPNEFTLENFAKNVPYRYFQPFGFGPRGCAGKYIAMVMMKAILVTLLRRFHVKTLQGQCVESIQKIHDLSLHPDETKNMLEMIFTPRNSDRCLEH

[6] = qHTS assay to identify aromatase inhibitors - cell viability counter screen (AID 743084);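 further: cells stimulated with testosterone during compound exposure; nearly all actives have a fitted effect of over 55% in size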; further: potency means the concentration at half of the fitted maximal effect
[7] = molecular target: Aryl hydrocarbon receptor (Homo sapiens) (UniProt P35869); assay: qHTS assay to identify small molecule that activate the aryl hydrocarbon receptor (AhR) signaling pathway (AID 743085); further: nearly all actives have a fitted effect of over 15% in size; further: potency means the concentration at half of the fitted maximal effect;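 on activation: HG2L7.5c1 human HepG2 liver cells with stably integrated DRE-driven firefly reporter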
Chain of Aryl hydrocarbon receptor (Homo sapiens) (P35869 whole entry, looked up): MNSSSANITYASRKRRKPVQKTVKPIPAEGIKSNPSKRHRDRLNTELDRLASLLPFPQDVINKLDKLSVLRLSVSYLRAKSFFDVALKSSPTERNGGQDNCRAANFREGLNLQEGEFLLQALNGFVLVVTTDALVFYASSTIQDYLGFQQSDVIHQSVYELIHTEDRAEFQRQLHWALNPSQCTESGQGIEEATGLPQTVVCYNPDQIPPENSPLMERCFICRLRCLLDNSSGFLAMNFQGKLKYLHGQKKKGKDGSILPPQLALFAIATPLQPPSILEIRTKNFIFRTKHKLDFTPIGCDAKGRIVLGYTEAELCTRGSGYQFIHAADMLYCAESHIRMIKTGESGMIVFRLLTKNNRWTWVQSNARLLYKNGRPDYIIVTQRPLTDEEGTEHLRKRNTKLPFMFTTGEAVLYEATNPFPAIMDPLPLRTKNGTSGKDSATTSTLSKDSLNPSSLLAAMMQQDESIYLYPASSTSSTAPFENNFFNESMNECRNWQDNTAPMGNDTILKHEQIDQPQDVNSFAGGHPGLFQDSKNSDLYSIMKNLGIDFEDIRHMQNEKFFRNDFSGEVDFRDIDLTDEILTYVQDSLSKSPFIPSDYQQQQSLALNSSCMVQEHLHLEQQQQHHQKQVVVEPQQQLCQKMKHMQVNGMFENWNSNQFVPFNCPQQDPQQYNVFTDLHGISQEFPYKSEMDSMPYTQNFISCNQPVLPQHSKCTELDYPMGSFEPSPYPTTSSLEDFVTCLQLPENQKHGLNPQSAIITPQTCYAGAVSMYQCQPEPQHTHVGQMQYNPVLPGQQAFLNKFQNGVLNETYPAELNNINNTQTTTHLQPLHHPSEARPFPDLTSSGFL
Procedure, shortened: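 Stably transfected human liver carcinoma cells (HG2L7.5c1; 20 DRE-firefly luciferase) were incubated 5 h, dosed, and kept 24 h at 37C. Agonism was scored from increased luciferase luminescence.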

[8] = qHTS assay to identify small molecule that activate the aryl hydrocarbon receptor (AhR) signaling pathway - cell viability counter screen (AID 743086);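 further: HepG2 liver cells carrying the AhR DRE luciferase reporter; nearly all actives have a fitted effect of over 45% in size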
Procedure, shortened: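 Cytotoxicity counter screen: CellTiter-Fluor signal (30 min, 37 C) in 4000 HepG2 cells/well carrying the DRE-luciferase reporter, following 24 h compound exposure at 37 C.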

[9] = molecular target: Peroxisome proliferator-activated receptor gamma (Homo sapiens) (UniProt P37231); assay: qHTS assay to identify small molecule agonists of the peroxisome proliferator-activated receptor gamma (PPARg) signaling pathway (AID 743094; active means well fitted activation curve with a large enough effect in the signal ratio in the repeat runs, not every such curve was filed as active; inconclusive means weak or mixed curves, or effect the other way; inactive means no such curve, though single readings can be large or run the other way; the % refers to the signal ratio)
Chain of Peroxisome proliferator-activated receptor gamma (Homo sapiens) (P37231 whole entry, looked up): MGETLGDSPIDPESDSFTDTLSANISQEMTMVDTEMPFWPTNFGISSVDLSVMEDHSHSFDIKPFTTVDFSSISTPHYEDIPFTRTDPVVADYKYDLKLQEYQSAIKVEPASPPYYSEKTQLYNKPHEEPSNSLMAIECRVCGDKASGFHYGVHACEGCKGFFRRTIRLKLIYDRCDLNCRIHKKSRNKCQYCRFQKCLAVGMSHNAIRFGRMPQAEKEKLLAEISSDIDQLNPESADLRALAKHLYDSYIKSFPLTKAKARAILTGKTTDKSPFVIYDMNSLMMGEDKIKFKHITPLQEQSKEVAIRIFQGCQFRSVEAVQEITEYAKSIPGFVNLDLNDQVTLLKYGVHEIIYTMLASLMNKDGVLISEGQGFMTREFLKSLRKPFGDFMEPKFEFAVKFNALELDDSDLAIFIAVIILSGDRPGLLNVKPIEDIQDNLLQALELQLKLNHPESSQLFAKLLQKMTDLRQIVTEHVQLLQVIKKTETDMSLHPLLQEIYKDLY
Procedure, shortened: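 Stably transfected HEK293H cells (GeneBLAzer PPARg UAS-bla) were incubated with test substances for 17 h at 37C after a 5 h pre-incubation; beta-lactamase activity was then detected by FRET substrate fluorescence.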

[10] = qHTS assay to identify small molecule antagonists of the peroxisome proliferator-activated receptor gamma (PPARg) signaling pathway - cell viability counter screen (AID 743194); conditions: Potency: co-treated with 50 nM rosiglitazone unless noted; further: nearly all actives have a fitted effect of over 55% in size
Procedure, shortened: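 Viability was measured as CellTiter-Glo luminescence in GeneBLAzer PPARg UAS-bla HEK293H cells. These cells had been exposed 17 h at 37 C to compounds together with rosiglitazone at 50 nM final, with the beta-lactamase readout taken in the same wells.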

[11] = qHTS assay for small molecule agonists of the antioxidant response element (ARE) signaling pathway (AID 743202; active means well fitted activation curve with a large enough effect in the signal ratio in the repeat runs, not every such curve was filed as active; inconclusive means weak or mixed curves, or effect the other way; inactive means no such curve, though single readings can be large or run the other way; the % refers to the signal ratio; further: potency means the concentration at half of the fitted maximal effect)
Procedure, shortened: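 Quantitative high-throughput format in HepG2 cells bearing an integrated ARE-beta-lactamase reporter. Compound exposure lasted 16 h at 37 C, and fluorescence was read 2 h after adding LiveBLAzer B/G substrate at room temperature.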

[12] = qHTS assay for small molecule agonists of the antioxidant response element (ARE) signaling pathway - cell viability counter screen (AID 743203; calls by dose curve; further: nearly all actives have a fitted effect of over 55% in size; further: potency means the concentration at half of the fitted maximal effect)
Procedure, shortened: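 Cells (ARE-bla HepG2, 2,000/well) receive DMSO-dissolved compounds after a 5 hrs rest. Plates incubate 16 hrs at 37C/5% CO2. CellTiter-Glo luminescence is then recorded after 30 min at room temperature.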

[13] = qHTS assay for small molecule activators of the heat shock response signaling pathway - cell viability counter screen (AID 743209); further: nearly all actives have a fitted effect of over 50% in size
Procedure, shortened: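 Quantitative HTS format, Tox21 10K library. HeLa cells carrying an HSE-driven beta-lactamase reporter were treated 5 h at 37 C, then assessed for viability by CellTiter-Glo luminescence.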

[14] = qHTS assay for small molecule activators of the heat shock response signaling pathway (AID 743210; active means well fitted activation curve with a large enough effect in the signal ratio in the repeat runs, with a control signal flat, not every such curve was filed as active; inconclusive means weak or mixed curves; the % refers to the signal ratio;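 further: HeLa cells with beta-lactamase reporter driven by heat shock elements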)
Procedure, shortened: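 HeLa HSE-bla cells, overnight plating; cpd in DMSO 5 h, 37 C; LiveBLAzer B/G FRET substrate 2.5 h RT; fluorescence intensity read.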

[15] = molecular target: Estrogen receptor (Homo sapiens) (UniProt P03372); assay: qHTS assay to identify small molecule antagonists of the estrogen receptor alpha (ER-alpha) signaling pathway (AID 743069; active means well fitted curve in the direction sought with a large enough effect in the signal ratio in the repeat runs, not every such curve was filed as active; inconclusive means weak or mixed curves, or effect the other way; inactive means no such curve, though single readings can be large or run the other way; the % refers to the signal ratio; further: potency means the concentration at half of the fitted maximal effect)
Chain of Estrogen receptor (Homo sapiens) (P03372 whole entry, looked up): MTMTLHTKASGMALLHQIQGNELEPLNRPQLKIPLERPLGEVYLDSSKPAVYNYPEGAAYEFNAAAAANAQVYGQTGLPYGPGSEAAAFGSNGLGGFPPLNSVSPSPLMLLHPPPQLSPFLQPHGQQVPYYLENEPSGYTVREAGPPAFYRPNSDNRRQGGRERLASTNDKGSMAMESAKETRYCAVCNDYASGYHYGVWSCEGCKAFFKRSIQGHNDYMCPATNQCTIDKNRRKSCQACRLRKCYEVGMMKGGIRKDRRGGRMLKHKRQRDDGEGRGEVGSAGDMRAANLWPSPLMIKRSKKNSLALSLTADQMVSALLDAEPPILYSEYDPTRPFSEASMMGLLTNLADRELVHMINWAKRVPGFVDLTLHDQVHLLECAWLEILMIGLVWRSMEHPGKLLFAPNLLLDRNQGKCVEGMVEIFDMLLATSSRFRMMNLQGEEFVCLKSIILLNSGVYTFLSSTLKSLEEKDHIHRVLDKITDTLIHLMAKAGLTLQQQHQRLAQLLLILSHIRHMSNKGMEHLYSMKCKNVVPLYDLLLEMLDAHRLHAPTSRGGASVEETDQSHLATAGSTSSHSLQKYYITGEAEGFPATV
Procedure, shortened: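 ER-alpha-UAS-bla GripTite HEK293 line; 2% charcoal-stripped FBS overnight; plated, 4 hr 37C/5% CO2; cpd in DMSO + 17beta-estradiol, 18 hr 37C; LiveBLAzer B/G FRET substrate 2 hr RT; fluorescence intensity.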

[16] = molecular target: Estrogen receptor (Homo sapiens) (UniProt P03372); assay: qHTS assay to identify small molecule agonists of the estrogen receptor alpha (ER-alpha) signaling pathway (AID 743075; calls by dose curve;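 further: HEK293 GripTite cells with ER-alpha and UAS-driven beta-lactamase reporter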)
[17] = qHTS assay to identify small molecule antagonists of the estrogen receptor alpha (ER-alpha) signaling pathway using the BG1 cell line (AID 743080; calls by dose curve;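 further: BG1 cells stimulated with 17beta-estradiol alongside compound; nearly all actives have a fitted effect of over 25% in size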; further: potency means the concentration at half of the fitted maximal effect)
Procedure, shortened: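 Luminescence from a 4×ERE-luciferase reporter in BG1-Luc-4E2 cells served as read-out. Cells, pre-cultured 5 days in stripped-serum phenol-red-free medium, were exposed to compound with 17beta-estradiol co-stimulation for 21.5 h at 37 C.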

[18] = molecular target: Peroxisome proliferator-activated receptor gamma (Homo sapiens) (UniProt P37231); assay: qHTS assay to identify small molecule antagonists of the peroxisome proliferator-activated receptor gamma (PPARg) signaling pathway (AID 743191; calls by dose curve; further: nearly all actives have a fitted effect of over 30% in size)
Procedure, shortened: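 Beta-lactamase reporter under UAS control in HEK293H PPARg-bla cells; compound treatment 17 h at 37C. Read-out: fluorescence intensity after 1 h room-temperature incubation with LiveBLAzer B/G FRET substrate.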

[19] = molecular target: Estrogen receptor (Homo sapiens) (UniProt P03372); assay: qHTS assay to identify small molecule agonists of the estrogen receptor alpha (ER-alpha) signaling pathway using the BG1 cell line (AID 743079); conditions: BG1Luc4E2 cells, ERE-luciferase agonist, 22 h; activation: at 70.3 µM (top of the series) unless noted; further: nearly all actives have a fitted effect of over 20% in size

ClC(Cl)(Cl)Br
Potency [1]: inactive | Potency [2]: inactive | Potency [3]: inactive | Potency [4]: inactive | Potency [5]: inactive | Potency (Aromatase (Homo sapiens)): inactive | Potency [6]: inactive | Potency [7]: inactive | Potency [8]: inactive | Potency [9]: inactive | Potency [10]: inactive | Potency [11]: inactive | Potency [12]: inactive | Potency [13]: inactive | activation [14]: -1.07% [at 13.2 µM] (inactive)

Cl
Potency [1]: inactive | Potency [2]: inactive | Potency [3]: inactive | Potency [4]: inactive | Potency [5]: inactive | Potency (Aromatase (Homo sapiens)): inactive | Potency [6]: inactive | Potency [7]: inactive | Potency [8]: inactive | Potency [10]: inactive | Potency [11]: inactive | Potency [12]: inactive | Potency [13]: inactive | Potency [14]: inactive

N#Cc1nn(-c2c(Cl)cc(C(F)(F)F)cc2Cl)c(N)c1S(=O)C(F)(F)F (configuration not stated)
Potency [1]: 29.8 µM (active) and 61.5 µM (active) | Potency [2]: 26.6 µM (active) and 19.4 µM (active) | Potency [3]: inactive | Potency [15]: 17.5 µM [inconclusive] (active) | Potency [4]: inactive | Potency [16]: inactive | Potency [17]: 7.5 µM (active) and 24.5 µM (active) | Potency [5]: inactive | Potency (Aromatase (Homo sapiens)): 33.5 µM (active) and 19.4 µM (active) | Potency [6]: inactive | Potency [7]: inactive | Potency [9]: inactive | Potency [18]: inactive | Potency [10]: inactive | Potency [13]: inactive

COP(=S)(OC)Oc1ccc(Sc2ccc(OP(=S)(OC)OC)cc2)cc1
Potency [1]: inactive | Potency [2]: inactive | Potency [3]: inactive | Potency [15]: 21.9 µM [inconclusive] (active) | Potency [4]: inactive | Potency [16]: inactive | Potency [17]: 29.8 µM (active) | Potency [5]: inactive | Potency (Aromatase (Homo sapiens)): inactive | Potency [6]: inactive | Potency [7]: inactive | Potency [8]: inactive | Potency [9]: inactive | Potency [10]: inactive | Potency [11]: inactive | Potency [12]: 43.3 µM (active) and inactive | Potency [13]: inactive

CC1CC(=O)O1 (configuration not stated)
Potency [1]: inactive | Potency [2]: inactive | Potency [3]: inactive | Potency [4]: inactive | Potency [5]: inactive | Potency (Aromatase (Homo sapiens)): inactive | Potency [6]: inactive | Potency [7]: inactive | Potency [8]: inactive | Potency [9]: inactive | Potency [10]: inactive | Potency [11]: inactive | Potency [12]: inactive | Potency [13]: inactive | Potency [14]: inactive

O=P(OCCCl)(OCCCl)OCCCl
Potency [1]: inactive | Potency [2]: inactive | Potency [3]: inactive | Potency [4]: inactive | Potency [5]: inactive | Potency (Aromatase (Homo sapiens)): inactive | Potency [6]: inactive | Potency [7]: inactive | Potency [8]: inactive | Potency [9]: inactive | Potency [18]: inactive | Potency [10]: inactive | Potency [11]: inactive | Potency [12]: inactive | Potency [13]: inactive | Potency [14]: inactive

CC(C)Nc1ccc(Nc2ccccc2)cc1
Potency [1]: 13.3 µM (active) and 30.6 µM (active) | Potency [2]: 11.9 µM (active) and 30.5 µM (active) and 17.2 µM (active) | Potency [3]: inactive | Potency [4]: 48.8 µM (active) and 43.6 µM (active) | Potency [16]: inactive | Potency [5]: inactive | Potency (Aromatase (Homo sapiens)): 13.3 µM (active) and 27.2 µM (active) | Potency [6]: 30.5 µM (active) and 54.5 µM (active) | Potency [7]: inactive and 2.17 µM (active) | Potency [11]: 27.3 µM (active) | Potency [12]: inactive | Potency [13]: inactive

Clc1cccc(Cl)c1
Potency [1]: inactive | Potency [2]: inactive | Potency [3]: inactive | Potency [4]: inactive | Potency [5]: inactive | Potency (Aromatase (Homo sapiens)): inactive | Potency [6]: inactive | Potency [7]: inactive | Potency [8]: inactive | Potency [9]: inactive | Potency [10]: inactive | Potency [11]: inactive | Potency [12]: inactive | Potency [13]: inactive | Potency [14]: inactive

COP(=S)(OC)Oc1ccc(S(=O)(=O)N(C)C)cc1
Potency [1]: inactive | Potency [3]: inactive | Potency [15]: inactive | Potency [4]: inactive | Potency [16]: inactive | Potency [19]: inactive | Potency [17]: inactive | Potency [5]: inactive | Potency (Aromatase (Homo sapiens)): inactive and 61.1 µM (active) | Potency [6]: inactive | Potency [7]: inactive | Potency [9]: inactive | Potency [10]: inactive | Potency [12]: inactive | Potency [13]: inactive | Potency [14]: inactive

CCOP(=O)(O)OCC (tested in a mixture with another compound)
Potency [1]: inactive and 7.63 µM (active) | Potency [3]: inactive | Potency [4]: inactive and 27.3 µM (active) | Potency [5]: inactive and 54 µM (active) | Potency [6]: inactive and 24.1 µM (active) | Potency [11]: inactive | Potency [12]: inactive and 17.1 µM (active) | Potency [13]: inactive

CC(C)(O)C#N
Potency [1]: inactive | Potency [4]: inactive | Potency [5]: inactive | Potency (Aromatase (Homo sapiens)): inactive | Potency [6]: inactive | Potency [7]: inactive | Potency [9]: inactive | Potency [10]: inactive | Potency [11]: inactive | Potency [12]: inactive | Potency [13]: inactive | Potency [14]: inactive

CNC(=S)S
Potency [1]: inactive | Potency [15]: inactive | Potency [4]: inactive | Potency [16]: inactive | Potency [19]: inactive | Potency [17]: inactive | Potency [5]: inactive | Potency (Aromatase (Homo sapiens)): inactive | Potency [6]: inactive | Potency [7]: inactive | Potency [8]: inactive | Potency [9]: inactive | Potency [18]: inactive | Potency [10]: inactive | Potency [11]: inactive | Potency [12]: inactive | Potency [13]: inactive

N#CCCCCC#N
Potency [2]: inactive | Potency [3]: inactive | Potency [4]: inactive | Potency [5]: inactive | Potency (Aromatase (Homo sapiens)): inactive | Potency [6]: inactive | Potency [7]: inactive | Potency [9]: inactive | Potency [10]: inactive | Potency [11]: inactive | Potency [12]: inactive | Potency [13]: inactive | Potency [14]: inactive

[CH3][Sn]([Cl])([Cl])[Cl]
Potency [1]: inactive | Potency [4]: inactive | Potency [5]: inactive | Potency (Aromatase (Homo sapiens)): inactive | Potency [6]: inactive | Potency [7]: inactive | Potency [9]: inactive | Potency [10]: inactive | Potency [11]: inactive | Potency [12]: inactive | Potency [13]: inactive | Potency [14]: inactive
